Source: PubChem BioAssay (Tox21)
Records with an inconclusive call do not appear. A call without a number means that no potency is given here. Calls of active or inactive are those of the source. Unless noted, the call rests on the fitted dose curve.

What was measured:
[1] = Nuclear factor erythroid 2-related factor 2/antioxidant responsive element (Nrf2/ARE) small molecule agonists: qHTS cell viability counter screen in human keratinocytes (AID 1919968; active means well fitted curve in the direction sought with a large enough effect in the repeat runs; an effect the other way counts as inactive or inconclusive; further: nearly all actives have a fitted effect of over 55% in size)
Procedure, shortened: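 In human HaCaT keratinocytes stably expressing an ARE-driven luciferase, compound exposure lasted 23 h at 37 C under 5% CO2. Viable cells are quantified with a protease-based fluorogenic reagent (CellTiter-Fluor) read 1 h after addition.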

[2] = Nuclear factor erythroid 2-related factor 2/antioxidant responsive element (Nrf2/ARE) small molecule agonists: luciferase reporter gene qHTS assay in human keratinocytes (AID 1919969); further: nearly all actives have a fitted effect of over 35% in size
[3] = molecular target: Gonadotropin-releasing hormone receptor (Homo sapiens) (UniProt P30968); assay: Human gonadotropin-releasing hormone receptor (GnRHR) small molecule agonists, calcium flux assay in GnRHR-HEK293 cells (AID 1920063); further: nearly all actives have a fitted effect of over 35% in size
Procedure, shortened: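 Intracellular calcium rise is the read-out: engineered human GnRHR HEK293 cells, dye-loaded, are exposed to DMSO-dissolved compounds and fluorescence at Ex/Em 480/540 is tracked for 3 min.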

[4] = molecular target: KiSS-1 receptor (Homo sapiens) (UniProt Q969F8); assay: Human kisspeptin (KISS1R) small molecule agonists, calcium flux assay in KISS1R-HEK293 cells (AID 1920064; active means well fitted curve in the direction sought with a large enough effect in the repeat runs; an effect the other way counts as inactive or inconclusive)
Procedure, shortened: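 Concentration-response testing used 15 concentrations in triplicate on human KISS1R-expressing HEK293 cells. Calcium-dependent fluorescence (Ex/Em 480/540) was followed kinetically for 3 min after compound transfer.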

[5] = G protein-coupled receptor (GPCR) small molecule agonists, calcium flux assay: HEK293 wild type cell line counter screen (AID 1920065)
Procedure, shortened: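 Fluorescence intensity signals activation. After overnight (18 h) culture and a 1 h calcium dye load at 37 C, compounds are added by pin tool and the plate read at 480/540 nm for 3 min in 1 s steps.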

[6] = p53 small molecule agonists, cell-based qHTS assay with human liver microsomes: qHTS cell viability counter screen (AID 1963579); further: nearly all actives have a fitted effect of over 45% in size
Procedure, shortened: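 Tox21 library compounds, delivered from DMSO stocks, were tested on p53RE-bla cells together with 0.5 mg/mL human liver microsomes and 0.5 mg/mL NADPH (final) over 16 h at 37 C; CellTiter-Glo luminescence served as the cytotoxicity measure.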

[7] = p53 small molecule agonists, cell-based qHTS assay with rat liver microsomes: qHTS cell viability counter screen (AID 1963580); further: nearly all actives have a fitted effect of over 45% in size
Procedure, shortened: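 Counter screen for cytotoxicity under metabolic activation: rat liver microsomes and NADPH, 0.5 mg/mL final each, added with compounds to p53RE-bla HCT-116 cells; 16 h at 37 C, then ATP luminescence read.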

[8] = p53 small molecule agonists, cell-based qHTS assay: qHTS cell viability counter screen (AID 1963581); further: nearly all actives have a fitted effect of over 45% in size
Procedure, shortened: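 Luminescence from CellTiter-Glo, reflecting ATP content, serves as the cytotoxicity measure; it is taken after the 2 h reporter substrate step in HCT-116 p53RE-bla cells dosed for 16 h at 37 C.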

[9] = molecular target: 5-hydroxytryptamine receptor 2A (Homo sapiens) (UniProt P28223); assay: 5-hydroxytryptamine receptor 2A (HTR2A) small molecule antagonists, cell-based qHTS assay (AID 1963586); further: nearly all actives have a fitted effect of over 45% in size
Procedure, shortened: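 CHO cells stably expressing human HTR2A were plated for 18 h at 37 C, then loaded with calcium dye for 1 h. Compounds were preincubated 5 min at room temperature before DOI (4 nM solution) was added. Kinetic fluorescence was read for 3 min.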

[10] = molecular target: 5-hydroxytryptamine receptor 2A (Homo sapiens) (UniProt P28223); assay: 5-hydroxytryptamine receptor 2A (HTR2A) small molecule agonists, cell-based qHTS assay (AID 1963587); further: nearly all actives have a fitted effect of over 30% in size
Procedure, shortened: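 HTR2A-CHO cells, plated 18 h at 37 C/5% CO2, dye-loaded 1 h at 37 C; compounds in DMSO added by pin tool (agonist mode). Intracellular calcium flux read as kinetic fluorescence on FDSS over 2 min at 1 s intervals.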

[11] = molecular target: Muscarinic acetylcholine receptor M1 (Homo sapiens) (UniProt P11229); assay: Cholinergic receptor muscarinic 1 (CHRM1) small molecule antagonists, cell-based qHTS assay (AID 1963588); further: nearly all actives have a fitted effect of over 40% in size; further: potency means the concentration at half of the fitted maximal effect
Procedure, shortened: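 Compounds were tested at 15 concentrations in three independent runs. Dye-loaded CHRM1-CHO cells were exposed 5 min at room temperature before stimulation by acetylcholine added at 50nM. Intracellular calcium was read kinetically on FDSS for 3 min.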

[12] = cAMP Responsive Elements (CRE) small molecule agonists, cell-based qHTS assay (AID 1963590)
Procedure, shortened: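 Compound exposure lasted 3 h at 37 C/5% CO2 in CRE-bla HEK 293T cells grown in assay medium with 10% dialyzed FBS and 25 mM HEPES. Reporter signal came from LiveBLAzer B/G FRET substrate, 2 h, room temperature.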

[13] = cAMP Responsive Elements (CRE) small molecule antagonists, cell-based qHTS assay (AID 1963591; active means well fitted inhibition curve with a large enough effect in the signal ratio in the repeat runs, not every such curve was filed as active; the % refers to the signal ratio)
Procedure, shortened: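 Stimulation used NKH477 at a final 0.25 uM for 3 h in compound-treated CRE-bla HEK293T cells, seeded 18 h beforehand. Reporter activity was measured with LiveBLAzer B/G FRET substrate after 2 h at room temperature.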

[14] = molecular target: Beta-2 adrenergic receptor (Homo sapiens) (UniProt P07550); assay: Adrenergic beta2 receptor (ADRB2) small molecule antagonists, cell-based qHTS assay (AID 1963592); further: series mostly up to about 92 µM; nearly all actives have a fitted effect of over 50% in size
Procedure, shortened: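 Assay format: CHO-ADRB2 cells, 18-20hr seeding at 37C/5% CO2, then compound plus 1nM isoproterenol agonist mix for 0.5hr RT. Homogeneous time-resolved fluorescence cAMP detection after 1hr, expressed as 665/615 nm ratio.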

[15] = molecular target: Beta-2 adrenergic receptor (Homo sapiens) (UniProt P07550); assay: Adrenergic beta2 receptor (ADRB2) small molecule agonists, cell-based qHTS assay (AID 1963593);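 further: CHO cells stably overexpressing human ADRB2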
Procedure, shortened: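 CHO cells stably over-expressing ADRB2 were plated overnight at 37C, then dosed with compounds plus a stimulation mix containing 100uM IBMX and 25uM Ro-20-1724 for 0.5hr at room temperature. cAMP was measured by HTRF competition, 1hr.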

[16] = molecular target: D(2) dopamine receptor (Homo sapiens) (UniProt P14416); assay: Dopamine D2 receptor (DRD2) small molecule agonists, cell-based qHTS assay (AID 1963594); further: nearly all actives have a fitted effect of over 35% in size
Procedure, shortened: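 HEK293 cells stably expressing DRD2 were cultured 24 h at 37 C, then given Ro20-1724 (0.1 mM final) and compounds for 10 min at room temperature. NKH477 (200nM) was then added for 30 min. cAMP was read by HTRF.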

[17] = molecular target: D(2) dopamine receptor (Homo sapiens) (UniProt P14416); assay: Dopamine D2 receptor (DRD2) small molecule antagonists, cell-based qHTS assay (AID 1963595; active means well fitted inhibition curve with a large enough effect in the signal ratio in the repeat runs, with a control signal flat; the % refers to the signal ratio)
Procedure, shortened: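 HEK293 cells stably expressing DRD2 were preincubated with 0.1 mM Ro20-1724, then with compound for 10 min at room temperature. Cells were stimulated with 200 nM NKH477 plus 12 nM quinpirole for 30 min, and cAMP was read by HTRF.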

[18] = molecular target: Muscarinic acetylcholine receptor M1 (Homo sapiens) (UniProt P11229); assay: Cholinergic receptor muscarinic 1 (CHRM1) small molecule agonists, cell-based qHTS assay (AID 1963589); further: nearly all actives have a fitted effect of over 35% in size
Procedure, shortened: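 Fluorescent calcium dye reports M1 activation in stably transfected CHO cells. Compounds, 15 concentrations, added after 1 h dye loading at 37 C; kinetic reading at 1 sec intervals.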

Sequence of Beta-2 adrenergic receptor (Homo sapiens) (P07550 whole entry, looked up): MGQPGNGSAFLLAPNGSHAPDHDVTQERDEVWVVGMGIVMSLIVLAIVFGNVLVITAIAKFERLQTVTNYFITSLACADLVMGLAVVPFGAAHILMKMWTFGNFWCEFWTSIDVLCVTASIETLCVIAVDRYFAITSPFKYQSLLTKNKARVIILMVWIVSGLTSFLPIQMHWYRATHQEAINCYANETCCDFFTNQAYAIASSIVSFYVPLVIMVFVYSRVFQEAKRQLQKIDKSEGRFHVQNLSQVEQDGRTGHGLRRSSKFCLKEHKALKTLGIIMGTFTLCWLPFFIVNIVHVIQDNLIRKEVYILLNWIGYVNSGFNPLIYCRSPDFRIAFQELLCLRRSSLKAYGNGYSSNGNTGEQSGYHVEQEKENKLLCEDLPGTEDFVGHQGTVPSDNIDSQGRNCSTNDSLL
Sequence of Gonadotropin-releasing hormone receptor (Homo sapiens) (P30968 whole entry, looked up): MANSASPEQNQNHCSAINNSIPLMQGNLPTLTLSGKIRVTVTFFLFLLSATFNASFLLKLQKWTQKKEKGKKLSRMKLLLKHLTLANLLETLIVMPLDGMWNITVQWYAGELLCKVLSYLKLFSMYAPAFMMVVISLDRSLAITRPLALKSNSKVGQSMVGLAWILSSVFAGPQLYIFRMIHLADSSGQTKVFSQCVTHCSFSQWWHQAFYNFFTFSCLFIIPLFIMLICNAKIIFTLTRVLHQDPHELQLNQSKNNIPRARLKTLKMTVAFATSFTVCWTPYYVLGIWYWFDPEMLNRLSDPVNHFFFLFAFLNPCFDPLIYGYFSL
Sequence of 5-hydroxytryptamine receptor 2A (Homo sapiens) (P28223 whole entry, looked up): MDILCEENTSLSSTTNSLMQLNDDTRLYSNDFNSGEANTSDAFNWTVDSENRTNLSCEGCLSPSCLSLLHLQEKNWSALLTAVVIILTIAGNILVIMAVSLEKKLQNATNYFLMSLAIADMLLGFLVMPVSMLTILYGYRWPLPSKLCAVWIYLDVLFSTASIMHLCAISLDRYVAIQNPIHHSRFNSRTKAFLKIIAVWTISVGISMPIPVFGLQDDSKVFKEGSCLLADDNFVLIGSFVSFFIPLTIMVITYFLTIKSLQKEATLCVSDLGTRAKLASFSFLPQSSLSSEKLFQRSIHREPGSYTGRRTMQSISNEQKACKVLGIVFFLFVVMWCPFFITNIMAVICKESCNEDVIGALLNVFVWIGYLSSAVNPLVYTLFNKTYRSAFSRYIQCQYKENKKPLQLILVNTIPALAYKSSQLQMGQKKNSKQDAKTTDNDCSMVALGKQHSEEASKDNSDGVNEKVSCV
Sequence of Muscarinic acetylcholine receptor M1 (Homo sapiens) (P11229 whole entry, looked up): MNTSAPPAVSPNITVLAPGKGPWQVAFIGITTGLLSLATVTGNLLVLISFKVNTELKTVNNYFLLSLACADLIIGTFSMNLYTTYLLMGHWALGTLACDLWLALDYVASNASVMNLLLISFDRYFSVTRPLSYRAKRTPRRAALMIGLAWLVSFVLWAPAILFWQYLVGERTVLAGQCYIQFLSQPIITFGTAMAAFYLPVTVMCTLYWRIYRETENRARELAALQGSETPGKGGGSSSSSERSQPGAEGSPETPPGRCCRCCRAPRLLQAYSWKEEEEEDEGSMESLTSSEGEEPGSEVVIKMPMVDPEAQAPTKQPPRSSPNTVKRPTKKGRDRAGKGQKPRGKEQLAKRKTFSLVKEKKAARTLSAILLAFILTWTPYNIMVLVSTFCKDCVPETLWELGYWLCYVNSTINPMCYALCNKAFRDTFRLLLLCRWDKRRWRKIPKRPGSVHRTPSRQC
Sequence of KiSS-1 receptor (Homo sapiens) (Q969F8 whole entry, looked up): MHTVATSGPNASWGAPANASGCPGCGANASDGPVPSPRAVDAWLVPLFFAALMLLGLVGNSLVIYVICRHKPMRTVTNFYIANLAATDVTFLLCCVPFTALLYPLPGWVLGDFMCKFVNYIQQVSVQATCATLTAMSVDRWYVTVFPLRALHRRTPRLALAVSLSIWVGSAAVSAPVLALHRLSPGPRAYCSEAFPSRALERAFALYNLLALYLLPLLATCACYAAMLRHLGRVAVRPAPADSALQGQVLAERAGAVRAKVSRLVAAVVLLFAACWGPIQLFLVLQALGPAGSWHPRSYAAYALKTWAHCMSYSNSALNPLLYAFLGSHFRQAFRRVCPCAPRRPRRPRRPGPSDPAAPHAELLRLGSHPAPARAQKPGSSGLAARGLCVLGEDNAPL
Sequence of D(2) dopamine receptor (Homo sapiens) (P14416 whole entry, looked up): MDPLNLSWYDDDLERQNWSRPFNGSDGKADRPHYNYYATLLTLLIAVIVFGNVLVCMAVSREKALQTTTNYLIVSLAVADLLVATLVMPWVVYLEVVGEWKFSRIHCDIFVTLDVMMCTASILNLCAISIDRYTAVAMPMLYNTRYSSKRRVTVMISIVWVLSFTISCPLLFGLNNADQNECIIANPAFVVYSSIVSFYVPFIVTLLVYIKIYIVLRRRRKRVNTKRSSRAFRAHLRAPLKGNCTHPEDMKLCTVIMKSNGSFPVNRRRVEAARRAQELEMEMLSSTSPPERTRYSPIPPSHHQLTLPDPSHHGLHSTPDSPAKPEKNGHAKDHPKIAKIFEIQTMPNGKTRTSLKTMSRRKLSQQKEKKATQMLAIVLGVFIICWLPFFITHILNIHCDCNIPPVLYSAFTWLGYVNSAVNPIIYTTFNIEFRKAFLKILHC

Compound | Potency [1] | Potency [2] | Potency [3] | Potency [4] | Potency [5] | Potency [6] | Potency [7] | Potency [8] | Potency [9] | Potency [10] | Potency [11] | Potency [12] | Potency [13] | Potency [14] | Potency [15] | Potency [16] | Potency [17] | Potency [18]
CCC(C)(C)c1cc(-n2nc3ccccc3n2)c(O)c(C(C)(C)CC)c1 | inactive | inactive | inactive | inactive | inactive | inactive | inactive | inactive | inactive | inactive | 95.6 nM (active) | inactive | inactive | inactive | inactive | inactive | inactive | 
COP(=S)(NC(C)C)Oc1ccc(C)cc1[N+](=O)[O-] (stereo not drawn) | inactive | inactive | inactive | inactive | inactive | inactive | inactive | inactive | inactive | inactive | inactive |  | inactive |  |  | inactive |  | inactive
Nc1ccc2c(c1)Cc1ccccc1-2 | inactive | inactive | inactive | inactive | inactive | inactive | inactive | inactive | inactive | inactive | inactive |  | inactive |  | inactive | inactive | inactive | inactive
Clc1cccc2ccccc12 | inactive | inactive | inactive | inactive | inactive | inactive | inactive | inactive | inactive | inactive | inactive |  | inactive | inactive |  | inactive | inactive | inactive
O=C(Cl)c1ccc(Cl)cc1 | inactive | inactive | inactive | inactive | inactive | inactive | inactive | inactive | inactive | inactive | inactive | inactive | inactive | inactive | inactive | inactive | inactive | 
O=C(O)C(Br)(Br)Br | inactive | inactive | inactive | inactive | inactive | inactive | inactive | inactive | inactive | inactive |  | inactive | inactive | inactive | inactive |  | inactive | inactive
C=CC(=O)OCC | inactive | inactive | inactive | inactive | inactive | inactive | inactive | inactive | inactive | inactive |  | inactive | inactive | inactive | inactive | inactive | inactive | inactive
Cc1ccc(C)c2ccccc12 | inactive | inactive | inactive | inactive | inactive | inactive | inactive | inactive | inactive | inactive | inactive | inactive | inactive | inactive | inactive | inactive |  | 
CCC#N | inactive | inactive | inactive | inactive | inactive | inactive | inactive | inactive | inactive | inactive | inactive |  | inactive | inactive | inactive | inactive | inactive | inactive
CCN(C(C)=O)c1cccc(-c2ccnc3c(C#N)cnn23)c1 | inactive | inactive | inactive | inactive | inactive | inactive | inactive |  |  |  |  | inactive |  | inactive |  | inactive | inactive | 
CCN[C@H](C)Cc1cccc(C(F)(F)F)c1 | inactive | inactive | inactive | inactive | inactive |  | inactive | inactive |  |  |  |  |  |  |  |  |  | 
Cc1ccc2cc3c(ccc4ccccc43)c3c2c1CC3 | inactive | inactive | inactive | inactive | inactive | inactive | inactive | inactive |  |  |  | inactive | inactive | inactive | inactive | inactive | inactive | 
